IDH1 R132H inh: blocks human mutant IDH1 R132H enzyme | IDH1-R132H enzyme, NADPH consumption, diaphorase/resazurin fluorescence | Potency, µM (top dose mostly 76.6 µM), most hits filed as inhibitors | 0.093% of 390,000 active | AID 602179; also: nearly all actives have a fitted effect of over 65% in size
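IDH1-R132H (0.5 ug/mL) preincubated 30 min with compound, then NADPH (0.016 mM) and alpha-KG (2 mM) added; 80 min at RT, pH 7.5. Remaining NADPH coupled via diaphorase/resazurin to fluorescence (540/590 nm); concentration-response curves normalized to no-enzyme control.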
VDR inhibitor: blocks the human vitamin D receptor | P11473 | VDR-SRC2-3 peptide fluorescence polarization, 2 h | Potency, µM, hits mostly inhibitors | 0.93% of 400,000 active | AID 504847
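Measured by FP: displacement of SRC2-3 coactivator peptide from VDR by library compounds, following a two-hour ambient incubation.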
Sfp inh: Sfp phosphopantetheinyl transferase inhibition. AID 1490. Potency, µM, usual class: inhibitors. 3.5% of 310,000 active. Biochemical Sfp PPTase activity, qHTS;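 also: the enzyme is Sfp with the accession as filed and its product quenches rhodamine fluorescence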
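Step 1, compound plus 15 nM Sfp-PPTase, 15 min, room temperature. Step 2, add rhodamine-CoA (5 uM) and BHQ-2-YbbR (12.5 uM). Step 3, read 525/598 nm fluorescence at 0 and 30 min.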
PLK1 PBD block: inhibitors of human PLK1 polo-box domain binding; P53350; Plk1 PBD binding of FITC phosphopeptide, fluorescence polarization; 2.8% of 360,000 active; Potency, µM, actives largely listed as inhibitors; AID 720504; also: series mostly up to about 57 µM; nearly all actives have a fitted effect of over 65% in size
Target sequence (P53350 whole entry, looked up, the tested form may be a part): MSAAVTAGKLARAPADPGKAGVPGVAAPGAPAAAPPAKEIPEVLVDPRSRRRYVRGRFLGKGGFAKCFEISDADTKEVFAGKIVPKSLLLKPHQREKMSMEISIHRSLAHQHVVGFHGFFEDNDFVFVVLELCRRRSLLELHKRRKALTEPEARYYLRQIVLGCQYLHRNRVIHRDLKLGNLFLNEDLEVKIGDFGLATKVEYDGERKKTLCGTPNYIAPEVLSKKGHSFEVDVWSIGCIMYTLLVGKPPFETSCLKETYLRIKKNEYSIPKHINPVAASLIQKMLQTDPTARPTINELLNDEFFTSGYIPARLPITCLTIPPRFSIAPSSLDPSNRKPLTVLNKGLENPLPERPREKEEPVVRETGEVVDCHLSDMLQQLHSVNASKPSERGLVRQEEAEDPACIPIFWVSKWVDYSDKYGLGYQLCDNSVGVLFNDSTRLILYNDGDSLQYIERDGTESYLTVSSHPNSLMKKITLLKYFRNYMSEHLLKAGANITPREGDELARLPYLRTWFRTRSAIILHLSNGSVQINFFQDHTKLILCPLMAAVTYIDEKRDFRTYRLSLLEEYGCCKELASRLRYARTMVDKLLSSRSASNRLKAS
TrxR1 substrate: is turned over as a substrate by rat TrxR1 | purified TrxR1 substrate turnover, NADPH consumption readout | 0.01% of 390,000 active | AID 588456 | Potency, µM (series often up to 114 µM); also: nearly all actives have a fitted effect of over 50% in size
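Rat TrxR1, dispensed at 90 nM, was prereduced with 400 uM NADPH (final) for 5 min at ~22 deg C, then incubated with compound 15 min before 400 uM selenite. A first-read NADPH fluorescence drop versus no-compound background flagged substrates.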
TrxR1 inh: blocks rat thioredoxin reductase 1. O89049. recombinant rTrxR1, NADPH fluorescence consumption, selenite substrate. Potency, µM (doses to about 114 µM), usual class: inhibitors. 1% of 390,000 active. AID 588453; also: nearly all actives have a fitted effect of over 65% in size
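Rat TrxR1 (90 nM in the dispensed reagent) was pre-reduced with 400 uM NADPH for 5 min at room temperature, then incubated with compound for 15 min. After 400 uM selenite was added, NADPH fluorescence (Ex 340/Em 450 nm) was followed for 8 min.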
Hits are given with their value; . = inactive; ? = inconclusive; / = no result shown; [ ] = another dose, or the depositor's remark. An excerpt weighted towards active compounds, which were near 5.2% of everything screened. Calls follow the shape of the dose curve; as a rule, active = well fitted curve in the direction sought with a large enough effect; inconclusive = small, poorly fitted or top-dose-only effect, or another doubt; inactive = no such curve, though single readings can be large; an effect the other way counts as inactive or inconclusive.

SMILES	IDH1 R132H inh	VDR inhibitor	Sfp inh	PLK1 PBD block	TrxR1 substrate	TrxR1 inh
CCCCC1=CC2=CC(=O)C(C)(OC(=O)CC)C(=O)C2=CN1CCCN(CC)CC (stereo not drawn)	/	/	.	/	/	/
NC(=O)/C(=C/c1ccco1)NC(=O)c1ccc(Br)o1	.	.	/	.	.	11µM
CCc1nc2ccccc2n1CC(=O)OCC(=O)N(CC(C)C)c1c(N)n(Cc2ccccc2)c(=O)[nH]c1=O	.	.	/	.	.	.
Cc1ccc(N(C)C(=O)c2cc(S(=O)(=O)N3CCCC3)cn2C)cc1	.	.	.	.	.	.
COc1ccc(C(=O)O)cc1S(=O)(=O)NC(C)(C)C	.	.	.	24µM	.	.
COC(=O)c1ccccc1NC(=O)CN1C(=O)COc2ccc(Cl)cc21	.	.	/	/	.	.
CCN(CC)S(=O)(=O)c1ccc(C(=O)NCc2ccc3c(c2)OCO3)cc1	.	.	.	21.2µM	.	.
Cc1ccc(C(=O)CCS(=O)(=O)c2ccc(Cl)cc2)cc1	.	?	.	?	.	0.56µM
O=C(NCc1ccc(Cl)cc1)C(=O)NCC1OCCN1S(=O)(=O)c1cc(F)ccc1F (stereo not drawn)	.	.	.	.	.	.
CCN(c1ccccc1)S(=O)(=O)c1ccc(Cl)c(NC(=O)COC(=O)c2cc(O)c3ccccc3c2O)c1	/	/	45µM	/	/	/
O=C(O)c1ccc(/C=N/NC(=S)NCCN2CCOCC2)cc1	.	.	50µM	.	.	.
Cc1ccc(C(=O)NC(=S)c2c(C)cc3ccccn23)cc1	.	/	/	.	/	/
CCCOC(=O)C1=C(C)N(C)C(=O)NC1c1cc2c(cc1[N+](=O)[O-])OCO2 (stereo not drawn)	.	.	14µM	?	.	.
CC(C)OCCCN1C=C2C(=O)C(C)(OC(=O)C3CCCC3)C(=O)C=C2C=C1c1ccsc1 (stereo not drawn)	/	/	.	/	/	/
CCOc1ccc(NC(=O)CCNS(=O)(=O)c2ccc3c(c2)CC(C)N3C(C)=O)cc1 (stereo not drawn)	.	?	.	2.99µM	.	.
c1ccc(C2CSc3ccccc3N2)cc1 (stereo not drawn)	.	?	56µM	.	.	.
COc1ccc(-n2nnc3c(SCC(=O)Nc4ccc5c(c4)OCCO5)ncnc32)cc1	/	/	13µM	/	/	/
CCc1ccc2[nH]c(=O)c(CN(Cc3cccnc3)Cc3nnnn3Cc3ccccc3)cc2c1	/	.	/	/	.	.
COc1cc(C)c(S(=O)(=O)N2CCCC2)cc1C(C)C	.	.	.	26.7µM	.[11.4 µM]	.[11.4 µM]
Cn1cccc1C(=O)OCc1cc(Cl)cc2c1OCOC2	.	.	71µM	.	.	.
CN(C)/C=N/c1nc(Sc2ccc(C(F)(F)F)cc2[N+](=O)[O-])n[nH]1	.	.	.	.	.	.
Cc1cc(=O)[nH]c(SCC(=O)Nc2nc(-c3ccccc3)cs2)n1	.	.	.	?	.	.
CN1C(=O)c2oc3ccccc3c(=O)c2C1c1ccncc1 (stereo not drawn)	.	79µM	?	27µM	.	?
Cc1nc2ccccc2n1C(c1cccnc1)c1nc2ccccc2[nH]1 (stereo not drawn)	/	/	/	.	/	/
O=C(O)c1ccc(NC(=S)NC(=O)C(c2ccccc2)c2ccccc2)cc1	.	.	.	.	.	.
SMILES	IDH1 R132H inh	VDR inhibitor	Sfp inh	PLK1 PBD block	TrxR1 substrate	TrxR1 inh
CC(=O)OCCN1C(=O)c2c(C)nc3ccc(S(=O)(=O)N4CCOCC4)cc3c2C1=O	/	.	.	/	/	/
Nc1nc2c(F)c(F)c(F)cc2s1	.	.	?	26.7µM	.	.
Cc1ccc(S(=O)(=O)N2CCN(c3cc(-c4cccs4)nc4ccccc34)CC2)cc1	/	.	/	/	.	.
CCCc1c(C)nc2ccccc2c1SCCC#N	.	.	.	21µM	.	.
Nc1ccc2cccnc2c1	/	/	/	/	.	.
C[N+]1(CC(=O)c2ccc(O)c(O)c2)CCOCC1	/	/	/	/	.	.
O=C(CC(Cl)(Cl)Cl)N1CCN(/[N+]([O-])=N/Oc2ccc([N+](=O)[O-])cc2[N+](=O)[O-])CC1	/	/	/	/	.	?
O=C(CSc1ccccc1Cl)c1ccco1	.	?	.	21µM	.	?
COc1cccc(C(C)NC(=O)Cc2cccs2)c1 (stereo not drawn)	.	?	.	21µM	.	.
COc1cccc(NC(=O)c2ccc(-c3ccccc3[N+](=O)[O-])o2)c1	.	.	44.7µM	.	.	15.8µM
CCOc1ccccc1NC(=O)COC(=O)CNS(=O)(=O)c1ccc(C)cc1	.	.	.	.	.	.
COCc1nnc(NC(=O)CCCOc2ccccc2)s1	.	.	.	.	.	.
CCN1CCN(C(c2ccccc2)c2c(O)cc(C)n(Cc3ccco3)c2=O)CC1 (stereo not drawn)	.	.	/	/	.	7.9µM
O=C1C=CC(=O)N1CCCCCCCCCCN1C(=O)C=CC1=O	.	16µM	/	1.2µM	.[2.29 µM]	?
O=C(CCC(=O)N/N=C/c1cc(Cl)cc(Cl)c1O)NCc1ccccc1	.	?	.	9.47µM	.	.
Cc1ccc[n+](-c2nc([O-])sc2/C=N/Nc2ccc([N+](=O)[O-])cc2)c1	.	.	.	.	.	.
O=[N+]([O-])c1cc(Cl)ccc1Sc1cccc2cccnc12	.	.	.	.	.	.
CCc1cccc(NC(=O)CSc2ncc3c(n2)-c2ccccc2N(Cc2ccccc2C)S3(=O)=O)c1	.	.	/	/	.	.
COc1ccccc1C(=O)NCC(c1ccc(N(C)C)cc1)N1CCc2ccccc21 (stereo not drawn)	.	.	/	/	.	.
CCOc1ccc(CNC(=O)Cn2c(=O)c3cccn3c3cccnc32)cc1	.	.	/	/	.	.
COc1cc(/C=C2/SC(=S)N(CC(=O)O)C2=O)ccc1OC(=O)c1cccs1	.	?	?	24µM	.	.
C=CCn1c(C)cc(C2=NNC(=Nc3ccc(C)cc3)SC2)c1C	.	.	79µM	.	.	.
Cc1cccc(NS(=O)(=O)c2ccc(C(=O)NCC(c3ccco3)N3CCCCC3)cc2)c1C (stereo not drawn)	.	.	/	.	.	.
Oc1sc(C=Nc2ccc(F)cc2)c2ccccc12	.	.	14.1µM	.	.	.
Cc1ccc(CN2C(=O)N/C(=C\c3ccc(N4CCOCC4)cc3)C2=O)cc1	.	.	.	.	.	.
CCN(CC)S(=O)(=O)c1ccc(NC(=O)Cc2cccs2)cc1	.	.	.	27µM	.	.
CC(NC(=O)/C(C#N)=C/c1ccco1)c1ccccc1 (stereo not drawn)	.	.	50µM	.	.	.
